A short description of this experiment: NCI Yeast Anticancer Drug Screen. Data for the rad50 strain (AID 155).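 Further: 0% = growth of vehicle-only cultures of the same strain.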 The note with it: S. cerevisiae rad50 strain growth inhibition, stronger effect = higher value. The method, then:
Growth inhibition of yeast strains with defined genetic alterations is measured as a screen for potential anti-cancer activity. Selected strains with alterations in DNA damage repair or cell cycle control were exposed to compounds and growth inhibition was measured relative to vehicle treated controls. The strain used in this assay is rad50

The mark [1] stands for this setting: at 5.0 µM (retest, dose inferred, filed as 0.5).
The mark [2] stands for this setting: at 50.0 µM (retest, dose inferred, filed as 5.0).

The panel holds about 79,000 compounds, 15% with a hit somewhere; the sample as a whole holds those more often. Values without a mark were called inactive. The source made the active and inactive calls. No stated cut-off is given here; in the data, active means growth inhibition above about 70%; inactive means the rest.

`COc1ccc2c(C)cc(N/N=C/c3sccc3C)nc2c1`: the growth inhibition by setting is: (at 1.2 µM) -15%; (at 3.7 µM) -25%; under setting [1], 22%; (at 11.0 µM) 23%; (at 33.0 µM) 80% (active); under setting [2], 92% (active). Moreover, the growth inhibition (at 50.0 µM) was 68.5% and the growth inhibition (at 100.0 µM) was 73% (active).
For `Cc1c2ccncc2c(C)c2c1oc1ccccc12`, the growth inhibition by setting is: (at 1.2 µM) 53%; (at 3.7 µM) 87% (active); under setting [1], 92% (active); (at 11.0 µM) 94% (active); (at 33.0 µM) 97% (active); under setting [2], 88% (active). Also, the growth inhibition (at 50.0 µM) is 39.2% and the growth inhibition (at 100.0 µM) was 95% (active).
For `O=Cc1ccccc1B(O)O`, the growth inhibition by setting is: (at 1.2 µM) 31%; (at 3.7 µM) 79% (active); under setting [1], 48%; (at 11.0 µM) 96% (active); (at 33.0 µM) 99% (active); under setting [2], 95% (active). Further, the growth inhibition is, setting by setting: (at 50.0 µM) 98.8% (active); (at 100.0 µM) 99% (active).
With `O=C(CCC(=O)c1ccc(O)cc1)Oc1ccc(O)cc1`, the growth inhibition was 2% (at 1.2 µM); 4% (at 3.7 µM); -13% under setting [1]; 2% (at 11.0 µM); 6% (at 33.0 µM); 16% under setting [2]. The growth inhibition was -2.75% (at 50.0 µM) and 11% (at 100.0 µM).
Take `Clc1ccc(C(c2ccc(Cl)cc2)N2CCNCC2)cc1`: the growth inhibition runs as follows: (at 1.2 µM) -3%; (at 3.7 µM) -1%; under setting [1], 38%; (at 11.0 µM) 6%; (at 33.0 µM) 67%; under setting [2], 95% (active). Further, the growth inhibition is 92% (active) (at 50.0 µM) and 97% (active) (at 100.0 µM).
